Source: PubChem
Rab9 prom act: activates the Rab9 promoter; Potency, µM (top dose mostly 9.22 µM), without a hit: at the top dose activation, negative = inhibition, usual class: activators; 320,000 tested, 2.8% active; Huh7 Rab9 promoter-luciferase reporter, luminescence, 24 h; also: % of control where 0% means no effect; nearly all actives have a fitted effect of over 60% in size
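Using Huh7 cells stably transfected with Rab9 promoter–luciferase, compounds were incubated 24 h at 37 °C, 5% CO2; luciferase luminescence was read 10 min after reagent addition.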
SMN2 splice enh: SMN2 splice variant enhancement | HEK293 SMN2-luciferase splicing reporter, luminescence, 30-36 h | Potency, µM (top dose mostly 46.1 µM), inactives show at the top dose activity change, positive = activation, most hits filed as activators | AID 1458 | 210,000 tested, 2.8% active; also: % of control where 0% means no effect; nearly all actives have a fitted effect of over 55% in size
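qHTS luciferase splicing reporter: luminescence rises when SMN2 exon 7 is included in transfected HEK293 cells. Compound exposure lasted 30-36 h at 37C, with 4.5 mM final sodium butyrate as control, followed by a ONE-Glo read.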
NPC1 prom act: activates the NPC1 promoter. Huh7 NPC1 promoter luciferase reporter, 24 h. Potency, µM (highest dose often 9.22 µM), for the others: top-dose activation, actives largely listed as activators. 320,000 tested, 2.4% active. AID 485313; also: % of control where 0% means no effect; nearly all actives have a fitted effect of over 60% in size
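Stable NPC1-promoter luciferase Huh7 line; cpd (DMSO) 24 h, 37 °C, 5% CO2; Amplite luciferase reagent 10 min RT; luminescence readout. qHTS format.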
FLuc counter: counter-screen for miR-21 project: firefly luciferase inhibitors or activators. Potency, µM (highest dose often 57.5 µM), inactives show top-dose activity change, negative = inhibition, hits mostly inhibitors. purified FLuc, Km substrates, luminescence inhibition. 360,000 tested, 6.9% active. AID 588342. P08659;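 also: plate controls were vehicle for no effect and reference inhibitor for full effect; nearly all actives have a fitted effect of over 55% in size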
Target sequence (P08659 whole entry, looked up): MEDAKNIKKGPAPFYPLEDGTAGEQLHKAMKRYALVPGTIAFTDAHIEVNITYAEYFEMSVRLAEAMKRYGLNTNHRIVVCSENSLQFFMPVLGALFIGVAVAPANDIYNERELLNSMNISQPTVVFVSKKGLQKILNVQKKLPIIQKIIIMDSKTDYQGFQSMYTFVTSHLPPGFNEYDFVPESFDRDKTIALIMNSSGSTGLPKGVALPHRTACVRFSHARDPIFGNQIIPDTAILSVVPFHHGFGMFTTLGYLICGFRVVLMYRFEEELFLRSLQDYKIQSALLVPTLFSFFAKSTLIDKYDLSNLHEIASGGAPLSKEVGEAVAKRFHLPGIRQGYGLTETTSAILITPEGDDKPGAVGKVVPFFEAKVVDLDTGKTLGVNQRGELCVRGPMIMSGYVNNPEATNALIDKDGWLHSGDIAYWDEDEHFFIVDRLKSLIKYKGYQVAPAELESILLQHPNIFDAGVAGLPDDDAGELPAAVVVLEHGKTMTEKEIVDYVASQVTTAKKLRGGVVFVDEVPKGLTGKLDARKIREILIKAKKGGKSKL
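Purified P. pyralis luciferase, 10 nM final, with Km-level 10 uM D-luciferin and 10 uM ATP in 50 mM Tris acetate pH 7.5, 10 mM Mg acetate, 0.01% Tween-20, 0.05% BSA; 6-point qHTS titration about 60 µM downward; luminescence read.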
ELG1 genotoxic: genotoxicity induction in ELG1-luciferase HEK293T cells | HEK293T ELG1-luciferase reporter, luminescence, 16 h | Potency, µM (doses to about 46 µM), inactives show top-dose activity change, positive = activation, most hits filed as activators | 330,000 tested, 1.3% active; also: % of control where 0% means no effect; nearly all actives have a fitted effect of over 60% in size
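DMSO vehicle served as control against compound-treated ELG1-luciferase HEK293T cells; exposure lasted 16 hr at 37 °C and 5% CO2, followed by ONE-Glo luminescence detection after 30 min.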
ELG1 DNA repair: ELG1-dependent DNA repair inhibition; HEK293T ELG1-luciferase reporter, luminescence, 16 h; DNA damage induced by 5-fluorouridine; Potency, µM (doses to about 46.1 µM), inactives show at the highest dose activity change, negative = inhibition, most hits filed as inhibitors; 330,000 tested, 2.3% active; AID 504467; also: % is scaled to controls: 0 for no effect and ±100 for the full control effect; nearly all actives have a fitted effect of over 55% in size
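Luminescence from the luciferase reporter, measured 30 min after ONE-Glo reagent at room temperature, was the read-out. Beforehand, 2,000 cells per well were exposed for 16 hr at 37 °C to 5-fluorouridine together with compound or vehicle.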
The depositor's hits bear a star; ? = inconclusive; / = not tested or not shown. The list is not random: actives were taken first. Their share in the collection is about 9.2%. Calls follow the shape of the dose curve; as a rule, active = well fitted curve in the direction sought with a large enough effect; inconclusive = small, poorly fitted or top-dose-only effect, or another doubt; inactive = no such curve, though single readings can be large; an effect the other way counts as inactive or inconclusive. Potency is read from the fitted curve at half-maximal effect.

SMILES	Rab9 prom act	SMN2 splice enh	NPC1 prom act	FLuc counter	ELG1 genotoxic	ELG1 DNA repair
CC(=O)N[C@@H](Cc1ccc(O)cc1)CN1C(N)=NC[C@@H]1CC(C)C	1%	/	2%	0%	-2%	0%
CC(Sc1ccccc1)C(=O)NNC(=O)c1ccncc1 (stereo not drawn)	-3%	/	5%	-2%	-3%	11%
O=[N+]([O-])c1cc(-c2nnc(Nc3ccccc3)c3ccccc23)ccc1N1CCOCC1	-13%	-15%	-4%	-4%	-5%	18µM*
COc1cc2cc(CN(Cc3cccs3)C(=S)Nc3cccc(C)c3)c(=O)[nH]c2cc1OC	-10%	-10%	-1%	-1%	-8%	7.3µM*
CCn1nc(C)c(Br)c1-c1nc(-c2cccc(C)c2)no1	27%	/	2.5µM*	?	0%	1%
CCCCCCc1nc2ccccc2c(=O)n1N	13%	-12%	-1%	-1%	7%	13%
Cc1cc(C)c(C(=O)COC(=O)c2nn(C)c(=O)c3ccccc23)cc1C	-5%	/	-3%	11µM*	1%	?
Cc1ccc(NC(=O)Nc2ccccc2)cc1[N+](=O)[O-]	?	13µM*	?	8.5µM*	-1%	?
C=CC[C@H](CC(=O)NCCO)C(=O)N[C@H](COC(=O)[C@@H](CC=C)Cc1ccc(F)cc1)c1ccccc1	/	/	/	/	2%	7%
CC(=O)Nc1ccccc1-c1nc2ccccc2n(CC(=O)c2ccc(C)c(C)c2)c1=O	/	/	/	-2%	/	/
COC1=C(Nc2ccc(OC)cc2)C(=O)c2ccccc2C1=O	?	?	28%	19µM*	4%	28%
N#C/C(=C\c1ccc(Cl)cc1)c1nc(-c2ccco2)cs1	21%	21%	21%	?	13%	?
O=c1[nH]c2ccccc2nc1/C=C(\O)C1CC1	3%	8%	2%	-1%	6%	14%
C/C=C/C1=Cc2ccccc2C(C(C(=O)OC)C(=O)OC)N1C(=O)OC (stereo not drawn)	/	-4%	/	/	/	/
CC1CC(C)(C)NC(=S)N1CCCC(=O)NCc1ccccc1 (stereo not drawn)	8%	11%	1%	-1%	1%	-1%
CC(=O)Nc1ccc(/C=N/NC(=O)c2cc3cc(C)ccc3nc2C)cc1	17%	-22%	11%	6µM*	?	?
Cc1ccc(N2CC(NC(=O)c3cccs3)CC2=O)cc1 (stereo not drawn)	/	/	/	7%	/	/
N#Cc1ccc(CSc2nnc(Nc3ccccc3)s2)cc1	-5%	-22%	-1%	-1%	2%	-17%
O=C(CSc1nnc2c(n1)[nH]c1ccc(S(=O)(=O)N3CCOCC3)cc12)Nc1ccccc1Cl	-1%	-15%	-3%	2%	-11%	-21%
CCC(CO)n1c(=S)[nH]c2cc(OC)c(OC)cc2c1=O (stereo not drawn)	1%	6%	-4%	4%	-8%	2%
COc1ccccc1CC(=O)NCC1CCCO1 (stereo not drawn)	/	19%	/	-1%	/	/
O=C(Nc1ccc(F)c(F)c1)c1ccc(-n2cncn2)c([N+](=O)[O-])c1	-4%	/	-1%	3%	-6%	?
CCC(NC(=O)c1cc(COc2ccc(F)cc2Cl)on1)c1ccncc1 (stereo not drawn)	-4%	/	-1%	21µM*	0%	?
COCCn1c(SCc2ccc(C(=O)OC)o2)nc2cc(Cl)ccc2c1=O	3.5µM*	-9%	1%	-1%	-1%	?
COc1cccc(C(=O)Nc2nc(C)cs2)c1	2.5µM*	11µM*	3.2µM*	6.7µM*	16%	?
SMILES	Rab9 prom act	SMN2 splice enh	NPC1 prom act	FLuc counter	ELG1 genotoxic	ELG1 DNA repair
Cc1cc(C(=O)COC(=O)c2ccc(Cl)c(S(N)(=O)=O)c2)c(C)n1C1CC1	1.8µM*	/	4µM*	4.8µM*	15%	?
Cc1ccc2nc(CSc3nc(C)ccc3C#N)[nH]c2c1	0.56µM*	2.5µM*	?	0.54µM*	11%	?
O=C(COc1cccc2cccnc12)N/N=C/c1ccc(O)cc1	1%	12%	-4%	17µM*	-5%	15%
CCCc1ccc(C(=O)Cn2nc(C(=O)O)c3ccccc3c2=O)cc1	0%	-4%	-1%	?	0%	2%
O=C(Nc1ccc(CN2CCOCC2)cc1)c1ccc(-c2cccc(Cl)c2)o1	/	-79%	-4%	17µM*	-16%	?
CC(C)C(=O)Nc1nc2ccc(S(C)(=O)=O)cc2s1	18%	27%	14%	?	-2%	19%
O=C(Nc1ccc(Cl)c(Cl)c1)Nc1ccccc1C(=O)O	0.32µM*	4.5µM*	0.35µM*	0.54µM*	2.3µM*	?
Oc1ccc(-c2nc3ccccc3s2)cc1	2.8µM*	/	2.8µM*	1.9µM*	3.7µM*	?
O=C(N/N=C/c1ccccc1)c1ccc(OCc2ccccc2)cc1	15%	-23%	1%	-2%	?	9%
COc1ccc(CCNC(=O)C(=O)NCCC2CCCCN2S(=O)(=O)c2cccs2)cc1 (stereo not drawn)	1%	/	0%	1%	-6%	?
O=C(OCC(=O)c1cccs1)c1ccccc1	11%	-6%	21%	0.95µM*	?	?
COC(=O)c1c(NC(=O)CN2CCC3(O)CCCCC3C2c2cc(OC)ccc2OC)sc(C)c1C (stereo not drawn)	-2%	-40%	-2%	-2%	-10%	9.2µM*
CN(C)c1ccc(-c2nc(Nc3ccncc3)c3ccccc3n2)cc1	/	11µM*	/	/	/	/
Cc1ccc(S(=O)(=O)N2CCOCC2)cc1NC(=O)c1cc2c(s1)CCC2	-4%	-16%	-2%	1%	-5%	23µM*
CCc1ccc(/C=N/NC(=O)c2c[nH]c3ccccc23)s1	1.3µM*	6.3µM*	2µM*	6µM*	?	?
Cc1cccc(-n2nnc(C(=O)N3CCc4ccccc4C3)c2N)c1	25%	-13%	23%	15µM*	2%	?
COc1ccc(-c2nnc(Nc3nc4c(OC)cccc4s3)o2)cc1	-9%	1%	7%	5.4µM*	?	-12%
O=C(O)c1ccc(NC(=O)c2cc3ccccc3o2)cc1	?	6.3µM*	?	2.1µM*	?	?
Nn1c(CSc2ccccn2)nc2ccccc2c1=O	?	11µM*	4µM*	19µM*	?	?
